Fh CTSL1 inh: cathepsin L1 inhibition, PFM18AAP counter-screen. recombinant F. hepatica cathepsin L1, Z-Leu-Arg-MCA fluorescence. inhibition, % at 5.96 µM. 300,000 tested, 0.49% active;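 active means inhibition above the mean of all tested compounds plus 3 SD, set per screening campaign, cut at about 17% in these data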;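 further: 0% = plate median of test compound wells and 100% = 1 µM Z-Phe-Ala-diazomethylketone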
HNF4A DNA FP: change in binding of human HNF4 alpha to DNA. P41235. HNF4a-FITC DNA binding, fluorescence polarization, 1 h. activity change, % at 10 µM. 360,000 tested, 0.3% active. AID 1224865; in the data active means activity change above about 30%, passing the limit was not always enough
Rpn11 inh: inhibitors of human proteasome Rpn11 | O00487 | human 26S proteasome, Ub4-pepOG fluorescence polarization; 20S core pre-blocked with epoxomicin | inhibition, % at 20 µM | 360,000 tested, 0.59% active | AID 588493;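 active means inhibition at 20 µM, scaled to each plate's controls, above about 33%, limit read from the data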
Target sequence (O00487 whole entry, looked up): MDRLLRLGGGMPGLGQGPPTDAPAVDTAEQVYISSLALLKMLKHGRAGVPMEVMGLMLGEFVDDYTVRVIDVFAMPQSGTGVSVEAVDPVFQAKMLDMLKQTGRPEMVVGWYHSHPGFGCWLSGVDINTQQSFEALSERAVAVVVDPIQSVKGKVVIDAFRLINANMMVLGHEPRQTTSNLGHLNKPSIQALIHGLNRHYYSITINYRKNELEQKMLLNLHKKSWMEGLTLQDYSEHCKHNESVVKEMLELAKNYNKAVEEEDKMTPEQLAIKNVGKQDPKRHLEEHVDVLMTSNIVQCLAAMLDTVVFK
TPT1 inhibitor: inhibitors of Candida albicans tRNA 2'-phosphotransferase TPT1 | recombinant caTPT1, FP RNA substrate dephosphorylation | inhibition, % at 5 µM | 300,000 tested, 0.81% active;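 active means inhibition above the mean of all tested compounds plus 3 SD, set per screening campaign, cut at about 24% in these data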;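 further: plate controls were DMSO alone for no effect and ferristatin control at 100 nM for full effect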
CendR NRP1 mod: alters CendR peptide binding to human NRP-1; O14786; FAM-RPARPAR peptide binding to NRP-1, fluorescence polarization; inhibition, % at 25 µM; 360,000 tested, 0.85% active; AID 602438;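 active means inhibition or corrected inhibition above about 18%, plus a signal ratio from 0.5 to 1.5, limit read from the data, passing the limit was not always enough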
PHOSPHO1 block: inhibitors of human PHOSPHO1 phosphatase. Q8TCT1. recombinant PHOSPHO1, absorbance phosphatase assay. 290,000 tested, 1.1% active. inhibition, % at 13.3 µM; in the data active means inhibition above about 60%
Target sequence (Q8TCT1 whole entry, looked up): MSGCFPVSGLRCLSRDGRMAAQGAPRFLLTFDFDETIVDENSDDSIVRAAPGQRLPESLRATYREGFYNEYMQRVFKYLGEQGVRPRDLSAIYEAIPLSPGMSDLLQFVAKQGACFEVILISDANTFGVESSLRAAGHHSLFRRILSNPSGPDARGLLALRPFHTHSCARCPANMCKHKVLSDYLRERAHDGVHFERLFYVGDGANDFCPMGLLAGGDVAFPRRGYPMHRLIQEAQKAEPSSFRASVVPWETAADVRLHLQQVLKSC
Numbers without * were called inactive; . = no result given. Most compounds without a hit are left out; they make up all but 3.3% or so of the library.

SMILES | Fh CTSL1 inh | HNF4A DNA FP | Rpn11 inh | TPT1 inhibitor | CendR NRP1 mod | PHOSPHO1 block
CCCc1c(C)nn(-c2ncccc2[N+](=O)[O-])c1C | 0 | -3 | -2 | -2 | -4 | 60*
Cc1cc(NC(=O)CCCC(=O)NCc2ccccc2)no1 | 1 | -5 | -4 | -6 | 36* | 15
CCn1nc([N+](=O)[O-])c(C(C#N)c2nc3cc(C(F)(F)F)ccc3s2)c(Cl)c1=O (centres undefined) | -2 | -2 | 3 | 0 | 26* | 12
O=C(NCCCN1CCOCC1)c1ccc2c(=O)n(-c3ccc(F)c(Cl)c3)c(=S)[nH]c2c1 | -1 | 7 | 9 | 0 | 24* | -2
CCOC(=O)c1c(C)[nH]c(C(=O)N2CCN(C(=O)OCC)CC2)c1C | -3 | 1 | 9 | 1 | 2 | 36
COc1ccc(Cc2nn3c(Cn4nnc5ccccc54)nnc3s2)cc1 | -1 | -1 | 6 | 0 | -10 | 69*
CS(=O)(=O)N1CCN(c2ccc(NC(=O)c3cccnc3Cl)cc2)CC1 | 3 | 3 | -5 | -3 | 3 | 100*
CCOC(=O)N1CCN(C(=O)c2cccc(-n3c(=S)[nH]c4cc(Cl)ccc4c3=O)c2)CC1 | 5 | -5 | 8 | 1 | -5 | 64*
O=S(=O)(c1ccc2c(c1)C(O)c1ccccc1CC2)C(F)(F)F (centres undefined) | . | 2 | -6 | . | 12 | .
O=C(NNC(=O)c1sccc1-n1cccc1)c1cccc(Cl)c1 | 4 | 1 | -4 | -3 | 8 | -22
Cc1cc(NS(=O)(=O)c2ccc(NC(=O)COc3ccccc3C(C)(C)C)cc2)no1 | 4 | -2 | -14 | 0 | -4 | 13
Cc1nc2ccccc2c2oc(C(=O)N3CCN(C4CCCCC4)CC3)cc12 | 5 | 0 | 3 | -8 | -12 | -1
O=Nc1c(O)n(Cc2cccc(Cl)c2)c2ccccc12 | 0 | -2 | -18 | 1 | -1 | 33
CCOC(=O)c1c(NC(=O)Cc2ccccc2)sc2c1CC(C)(C)NC2(C)C | 2 | 0 | -5 | -2 | -2 | 10
CCC1(c2ccccc2)NC(=S)N(c2ccc(C)c(C)c2)N1 (centres undefined) | -4 | -9 | -10 | -2 | 16 | 21
Cc1ccc(OCC(=O)N2N=C(C(F)(F)F)CC2(O)C(C)(C)C)cc1C (centres undefined) | 7 | -3 | -3 | -5 | -14 | 8
O=C(COc1ccc(F)cc1Br)N1CCN(S(=O)(=O)/C=C/c2ccccc2)CC1 | 0 | 2 | 2 | 1 | 5 | 62*
O=C(NCc1ccc(Cl)cc1)C1CCN(S(=O)(=O)c2ccc(N3CCCC3=O)cc2)CC1 | 1 | 4 | 1 | -6 | 11 | 42
CSc1nsc(SCC(=O)N2CCc3ccccc32)n1 | 9 | 0 | -4 | 0 | 19* | 16
CSc1cnc2c(=O)[nH]c(=O)n(C)c2n1 | 0 | -3 | -4 | 1 | 27* | -1
CC/C(=C\c1ccc(N(C)C)cc1)c1ccncc1 | . | 0 | 2 | . | -2 | .
CN(C)c1ccc(/C=N/N(CCO)C2=NS(=O)(=O)c3ccccc32)cc1 | 0 | 131 | . | -2 | 142 | -5
Cc1cccc(OC(=O)n2c(=S)oc3cc(Cl)ccc32)c1 | 0 | 3 | -8 | 2 | 5 | -21
CCN(C(=O)COC(=O)c1nccnc1N)c1cccc2ccccc12 | . | 7 | 1 | . | -2 | .
COc1cccc(-n2ccnc2SCC(=O)Nc2ccccc2)c1 | 2 | -2 | -3 | 0 | -5 | 60
SMILES | Fh CTSL1 inh | HNF4A DNA FP | Rpn11 inh | TPT1 inhibitor | CendR NRP1 mod | PHOSPHO1 block
O=C(CSc1nnc(CNc2ccc(F)cc2)n1Cc1ccco1)N1CCOCC1 | 0 | 3 | 1 | 1 | 3 | 88*
COC(=O)c1[nH]c2ccccc2c1NC(=O)C(C)N1CCN(C(=O)c2ccco2)CC1 (centres undefined) | -5 | 3 | -6 | 3 | 0 | 72*
CC(=O)Nc1ccc(S(=O)(=O)Nc2c(NC3CCCCC3)c3ccccc3oc2=O)cc1 | 12 | 5 | 0 | -2 | 5 | 32
CCCc1cc(=O)n2[nH]c(NCc3ccc(OC)c(OC)c3)nc2n1 | -3 | 1 | -12 | -4 | -7 | 23
COCCN1C=C(C(=O)OC)C(c2ccccc2Cl)C(C(=O)OC)=C1 | 2 | 1 | 8 | 2 | 22* | 15
COCCCN1C(=O)c2ccc(C(=O)NCc3ccccn3)cc2C1=O | -2 | 2 | -1 | -2 | -9 | 47
Cc1nnsc1C(=O)NC1CCCc2c1cnn2-c1cc(F)cc(F)c1 (centres undefined) | 7 | 1 | -14 | -2 | -6 | 51
O=c1cc(-c2ccccc2)nc(N2CCN(Cc3ccc4c(c3)OCO4)CC2)[nH]1 | 7 | 0 | 2 | 3 | -1 | -2
Cc1cc(C)n2nc(CC(=O)NNC(=O)c3ccc(N(C)C)cc3)nc2n1 | 36* | 0 | -3 | 4 | -3 | 49
O=CNc1cc(-c2ccoc2)cn2c(-c3ccc(F)cc3)cnc12 | . | 17 | 34 | . | -111 | .
Cn1ccnc1SCC(=O)c1ccc(Br)cc1 | 2 | 2 | 12 | 0 | -1 | 61*
CCN1C(=O)c2cccc3c(NC(=O)c4ccccc4)ccc1c23 | 1 | 2 | 0 | 1 | -6 | -7
COc1ccc(OC)c(NC(=O)c2ccc(Cl)cc2)c1 | 49* | 3 | -4 | -4 | 10 | 37
O=S(=O)(Nc1ccc(Cl)cc1NS(=O)(=O)c1ccccc1)c1ccccc1 | . | -4 | 9 | . | 17* | .
CCN(C(=O)CN1CC(C)OC(C)C1)c1c(N)n(Cc2ccccc2)c(=O)[nH]c1=O (centres undefined) | -5 | 4 | 1 | 0 | -4 | -7
CC1CCN(S(=O)(=O)c2cccc(-c3cn4cc(Cl)ccc4n3)c2)CC1 | -4 | -2 | 0 | 0 | 8 | 9
CC(=O)NC(Cc1cccc(C)c1)C(=O)NC1CCN(C(=O)NCc2ccccc2)CC1 (centres undefined) | . | 2 | -1 | . | 4 | 27
Cc1ccccc1C[n+]1cccc2ccccc21 | -3 | -2 | 21 | -1 | 9 | .
CCCCCCSc1ccc([C@H]2N[C@@](Cc3ccccc3)(C(=O)OC)[C@H]3C(=O)N(C)C(=O)[C@@H]23)cc1OC | 4 | 1 | 4 | -3 | 28* | .
COC(=O)c1ccc2c(c1)c(-c1ccccc1)c(-c1ccccc1)n2C | . | -1 | 3 | . | 32* | .
Cc1ccc(OC(C)C(=O)Nc2ccc3c(c2)n(C)c(=O)n3C)cc1C (centres undefined) | 5 | -5 | -1 | -8 | 13 | 60*

High-throughput results as filed in PubChem.
